From PubChem
Hits are enriched below; roughly 8% of the tested compounds scored in any of these assays.
KB-V1 MDR tox – qHTS assay for MDR1-selective chemotherapeutics: Primary screen using the drug-selected MDR subline cells KB-V1; KB-V1 MDR cells viability, CellTiter-Glo, 72 h; Potency, µM (highest dose often 46.1 µM), actives largely listed as cytotoxic; 3.4% of 400,000 active; also: nearly all actives have a fitted effect of over 60% in size
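KB-V1, DMEM (no phenol red) + 10% FBS; cpd pin-transferred, titration series; 72 h, 37 degrees C; CellTiter-Glo, luminescence. Data normalized, curve-fit.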
HT1080 IDH1KD tx – qHTS for induction of synthetic lethality in tumor cells producing 2HG: qHTS for the HT-1080-IDH1KD cell line | HT-1080 IDH1 knockdown viability, ATP luminescence, 48 h | Potency, µM (titrated, usually from 46.1 µM), most hits filed as cytotoxic | 2% of 360,000 active
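In this qHTS, HT-1080 cells depleted of IDH1 are exposed for 48 h at 37 °C to compound titrations. Toxicity is scored from CellTiter-Glo luminescence, with DMSO as full viability and medium alone as none.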
HT1080NT lethal – qHTS for induction of synthetic lethality in tumor cells producing 2HG: qHTS for the HT-1080-NT fibrosarcoma cell line; 1.6% of 360,000 active; AID 686970, 2013; HT-1080-NT fibrosarcoma viability, CellTiter-Glo ATP luminescence, 48 h; Potency, µM (series often up to 46.1 µM), most hits filed as cytotoxic;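 also: NT is the 2HG producing partner of a matched IDH1 knockdown line; nearly all actives have a fitted effect of over 55% in size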
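A 48-hour cytotoxicity screen used HT-1080-NT cells plated 2 hours before compound delivery. ATP-based CellTiter-Glo luminescence measured viability, normalized to DMSO and no-cell controls.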
MCF10A rereplic – A quantitative high throughput screen for small molecules that induce DNA re-replication in MCF 10a normal breast cells | MCF 10A DNA re-replication, Hoechst nuclear intensity, 48 h | Potency, µM (highest dose often 46.1 µM), hits mostly activators | 2.9% of 350,000 active | AID 624296, 2012; also: nearly all actives have a fitted effect of over 50% in size
KB-3-1 tox – qHTS assay for MDR1-selective chemotherapeutics: Primary screen using the parental adenocarcinoma cell KB-3-1; AID 1347075, 2019; 1.4% of 400,000 active; Potency, µM (series often up to 46.1 µM), most hits filed as cytotoxic; KB-3-1 viability, CellTiter-Glo ATP luminescence, 72 h; also: nearly all actives have a fitted effect of over 60% in size
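Cytotoxicity measured as CellTiter-Glo luminescence after 72 h at 37 C. Compound titrations were pinned onto drug-naive KB-3-1 parental adenocarcinoma cells grown in DMEM with 10% FBS, and normalized data fitted to concentration-response curves.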
SW480 rereplic – A quantitative high throughput screen for small molecules that induce DNA re-replication in SW480 colon adenocarcinoma cells; SW480 DNA re-replication, Hoechst DNA content imaging, 48 h; 1.8% of 340,000 active; Potency, µM (doses to about 46.1 µM), usual class: activators; also: nearly all actives have a fitted effect of over 55% in size
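DNA re-replication was detected as more nuclei of elevated Hoechst intensity after 48 hr exposure to compound (23 nL pinned per well of 250 cells).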
A number is an active result; . = inactive; ? = inconclusive; / = not tested or not shown; ! = not active in a repeat; [ ] = dose if it differs, or a comment. Calls follow the shape of the dose curve; as a rule, active = well fitted curve in the direction sought with a large enough effect; inconclusive = small, poorly fitted or top-dose-only effect, or another doubt; inactive = no such curve, though single readings can be large; an effect the other way counts as inactive or inconclusive.

SMILES	KB-V1 MDR tox	HT1080 IDH1KD tx	HT1080NT lethal	MCF10A rereplic	KB-3-1 tox	SW480 rereplic
Cc1ccc(S(=O)(=O)N(C)C)cc1NC(=O)COc1ccccc1C(=O)Nc1ccccc1	?	.	.	.	.	.
O=C(CSc1nc2ccccc2c(=O)n1-c1ccccc1)NCc1ccco1	13µM	.[9.24 µM]	.	.	?	.
COc1ccc(O)c(/C=N/Nc2nc(Nc3ccccc3)nc(-n3nc(C)cc3C)n2)c1	?	16µM	?	?	15µM	?
O=C(NCCCO)c1c(O)c2cccc3c2n(c1=O)CCC3	12µM	.	.	?	5.8µM	.
C=CCN(c1ccccc1)S(=O)(=O)c1cccc(C(=O)N2CC(C)CC(C)C2)c1 (centres undefined)	7.3µM	?	.	10µM	?	?
Cn1c2ccccc2c2ncn(CCC3=CCCCC3)c(=O)c21	16µM	.	.	?	.	.
O=C(NC1CCCCC1)c1sc(N2CCOCC2)nc1-c1ccccc1	.	.	.	5.8µM	.	.
Cc1cccc(Cc2c(C)nc3nc(SCc4ccccc4F)nn3c2C)c1	.	/	/	/	.	/
CCOC(=O)/C=c1\s/c(=C\c2c(OC)ccc3ccccc23)c(=O)n1CC(=O)NCC1CCCO1 (centres undefined)	2.3µM	7.9µM	10µM	1.2µM	4.6µM	5.8µM
CC#CCOC(=O)c1c(C)nc2sc3c(c2c1N)CCC(O)C3 (centres undefined)	12µM	?	23µM	?	?	.
O=C(Cn1c(=O)n2nc(-c3cccc(F)c3)nc2c2ccccc21)N1CCN(c2ccccc2F)CC1	.	/	/	/	.	/
O=C(Cn1cnc2sc(-c3ccccc3)cc2c1=O)NCCc1ccccc1	?	.	.	?	.	?
O=C(N/N=C/c1cn(-c2cccs2)nc1-c1ccccc1)c1ccccc1O	?	21µM	?	15µM	.	?
COc1cc(C2c3cc4c(cc3C(O)C3COCC23)OCO4)cc(OC)c1OC (centres undefined)	?	?	26µM	?	5.2µM	13µM
CCOC(=O)c1cnc(-n2nc(C)cc2C)nc1NNc1ncc(-c2ccccc2)cn1	?	?	?	.	?	.
CCOC(=O)c1cnc2c(cnn2C)c1NCCC(O)C(F)(F)F (centres undefined)	6.5µM	.	.	.	.	.
COc1ccc(Cl)c(N2CCN(CCCNC(=O)Nc3ccc(C)cc3)CC2)c1	.	?	?	.	23.1µM	?
COc1ccc(CCNC(=O)c2c(C)nn(CC(C)C)c2Cl)cc1	?	.	.	.	.	.
O=C(COc1ccccc1F)Nc1ccc2[nH]c(=O)[nH]c2c1	6.51µM	.	.	.	?	.
N#CCSc1n[nH]c2nc3c(c(=O)n12)C1(CCCC1)Cc1ccccc1-3	.	.	.	10µM	.	.
Cc1cc(C)c2c(CC(=O)Nc3c(C(=O)c4ccc(F)cc4)oc4ccccc34)coc2c1	.	/	/	/	.	/
CCCn1c(=N)n(CC(O)COc2cccc(C)c2)c2ccccc21 (centres undefined)	15µM	?	.	.	?	.
COc1cccc(CNC(=O)c2ccc3c(c2)nc2n3CCOC2)c1OC	.	/	/	/	.	/
C[C@@]12C(=O)OC(=O)[C@]1(C)[C@H]1CC[C@@H]2O1	/	/	/	?	/	.
O=C(COC(=O)c1ccc(O)cc1)c1ccc2c(c1)OCCO2	.	.	.	.	.	.
SMILES	KB-V1 MDR tox	HT1080 IDH1KD tx	HT1080NT lethal	MCF10A rereplic	KB-3-1 tox	SW480 rereplic
COC(=O)c1ccc(N=c2sc(C(=O)OC)cc(=O)n2C)cc1	?	.	.	?	.	.
COc1ccc(-n2c(=O)c3ccc(C(=O)NCc4ccc(C)cc4)cc3n(CC(=O)Nc3ccc(F)cc3)c2=O)cc1	.	/	/	/	.	/
CC(NC(=O)OCc1ccccc1)C(=O)Oc1cc2oc(=O)cc(-c3ccccc3)c2cc1Cl (centres undefined)	.	.	.	18µM	.	?
COc1ccc(C=C(C(=O)c2ccccc2)C(=O)c2ccccc2)cc1	?	?	18µM	/	?	/
CCc1ccc2[nH]c3nc(N/N=C/c4cccc(O)c4)nnc3c2c1	.	9.2µM	?	?	?	.
N#Cc1cccc(S(=O)(=O)N2CCN(c3nc(-c4cccs4)nc4ccccc34)CC2)c1	/	.	.	/	/	/
Cc1noc(C)c1COc1ccccc1C(=O)NCCc1ccccc1	?	.	.	.	.	.
CCCCCC(=O)N1CCN(S(=O)(=O)c2ccc3c(c2)OCCO3)CC1	?	.	.	.	.	.
COc1ccc(OC)c(C2C(C(=O)Nc3ccc(C)cc3)=C(C)Nc3nnnn32)c1 (centres undefined)	.	/	/	/	.	/
COc1ccc(CNC(=O)Nc2ccc(OC)cc2)cc1	.	.	.	18.4µM	.	?
O=C(Cn1cnc2nc3c(cc2c1=O)CCCC3)Nc1ccc(F)cc1Cl	.	/	/	/	.	/
Cc1ccc(CNC(=O)Cn2c(=O)n(-c3ccc(Cl)cc3)c(=O)c3c(C)c(C)sc32)cc1	?	/	/	/	.	/
C[n+]1c2n(c3ccccc31)N=C(c1ccc(Cl)cc1)CS2	.	?	?	.	5.8µM	?
CN1CCN(CCCCC(=O)c2ccccc2)CC1	.	.	.	?	.	.
N=c1n(Cc2ccccc2)c2ccccc2n1CC(O)COc1ccccc1 (centres undefined)	21µM	?	?	26µM	21µM	?
Cc1ncc(CO)c2c1Oc1nc(-c3ccccc3F)nc(SCC(=O)N(C)c3ccccc3)c1C2	?	21µM	?	?	.	.
COc1ccc(-c2ccnc(-c3ccc(OCCCF)cc3)n2)cc1	?	.	.	15µM	?	?
Cc1noc(C)c1C(=O)Nc1ccc(S(=O)(=O)N2CCCCC2)cc1	?	.	.	.	.	.
CN(C)c1ccc(/C=C/c2ccc3ccccc3n2)cc1	7.3µM!	?	?	5.2µM	8.2µM!	23µM
CC1=C(C(=O)OC2CCCC2)C(c2ccccc2C(F)(F)F)CC(=O)N1 (centres undefined)	.	/	/	/	.	/
COc1cccc(/C=N/NC(N)=S)c1OCc1ccccc1Cl	.	?	.	?	.	.
